# TDP1 inh: TDP1 (human) enzyme inhibition | Potency, µM (titrated, usually from 130 µM), for inactives: at the top dose activity change, negative = inhibition, actives largely listed as inhibitors | Q9NUW8 | recombinant TDP1, AlphaScreen DNA substrate cleavage | AID 485290 | 0.28% of 350,000 active; further: nearly all actives have a fitted effect of over 40% in size
#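 Signal: AlphaScreen proximity between streptavidin donor and anti-FITC acceptor beads on intact substrate. Reaction: Tdp1 1 nM, substrate 15 nM final, 5 min RT after 15 min compound preincubation.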
# RORg inh: ROR gamma (mouse) transcription inhibition. AID 2551. 5.4% of 310,000 active. Drosophila S2 Gal4-RORgamma UAS-luciferase reporter, 20 h. P51450. Potency, µM (top dose mostly 53.6 µM), for inactives: at the top dose activity change, negative = inhibition, actives largely listed as inhibitors; further: nearly all actives have a fitted effect of over 60% in size
# Target sequence (P51450 whole entry, looked up, the tested form may be a part): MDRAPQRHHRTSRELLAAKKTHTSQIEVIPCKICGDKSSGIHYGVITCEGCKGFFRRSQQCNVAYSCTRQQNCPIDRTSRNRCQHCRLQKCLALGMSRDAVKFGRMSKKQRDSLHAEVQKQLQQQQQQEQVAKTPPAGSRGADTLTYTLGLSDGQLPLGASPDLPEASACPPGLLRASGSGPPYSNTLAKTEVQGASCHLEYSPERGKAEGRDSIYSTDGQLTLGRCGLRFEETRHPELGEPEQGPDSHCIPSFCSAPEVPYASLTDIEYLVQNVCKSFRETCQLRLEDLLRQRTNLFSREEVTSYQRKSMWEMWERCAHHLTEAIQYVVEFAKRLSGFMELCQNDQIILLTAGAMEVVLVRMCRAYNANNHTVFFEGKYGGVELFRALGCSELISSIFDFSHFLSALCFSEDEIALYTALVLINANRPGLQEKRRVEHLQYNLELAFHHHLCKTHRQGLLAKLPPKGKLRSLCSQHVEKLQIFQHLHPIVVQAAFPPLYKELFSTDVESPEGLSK
#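 Using a luciferase readout, inhibitors were identified by reduced reporter activity in Drosophila cells coexpressing a copper-inducible Gal4–ROR gamma fusion and UAS-driven Photinus luciferase, incubated 20 hr after 700 uM copper sulfate.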
# DT40 TDP1 no CPT: qHTS for Inhibitors of human tyrosyl-DNA phosphodiesterase 1 (TDP1): qHTS in cells in absence of CPT | DT40 Tdp1-/- hTDP1 cells, no CPT, ATP luminescence, 48 h | 15% of 420,000 active | Potency, µM (highest dose often 46.2 µM), for inactives: at the highest dose activity change, negative = growth inhibition, usual class: inhibitors; further: nearly all actives have a fitted effect of over 55% in size
#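 DT40 Tdp1-/-;hTDP1 cells, no CPT (DMSO vehicle only), 400 cells/well; compounds pin-transferred; ≥48 hr, 37 °C; CellTiter-Glo 30 min RT dark, luminescence read.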
# Gal4-VP16 FLuc: counter-screen for ROR gamma inhibitors: Gal4-VP16 reporter. 3.5% of 310,000 active. AID 2546. Potency, µM (series often up to 53.6 µM), for the others: at the highest dose activity, negative = inhibition, hits mostly inhibitors. Drosophila S2 Gal4-VP16 UAS-luciferase, luminescence, 20 h;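 further: Gal4-VP16 expression switched on by copper sulfate through the metallothionein promoter; nearly all actives have a fitted effect of over 50% in size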
# TDP1 cell CPT: DT40-hTDP1 cell growth loss with CPT; chicken DT40 Tdp1-/-;hTDP1 cells + 20 nM CPT, ATP luminescence, 48 h; Potency, µM (titrated, usually from 46.2 µM), for inactives: at the top dose activity change, negative = growth inhibition, usual class: inhibitors; 12% of 420,000 active; AID 686979; further: nearly all actives have a fitted effect of over 55% in size
#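 Chicken DT40 Tdp1-/- cells stably complemented with human TDP1 were seeded at 400 cells/well in medium containing 20 nM camptothecin, exposed to pin-transferred compounds, and grown at 37 °C for at least 48 hr. Viability was read as ATP luminescence.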
# The depositor's hits bear a star; ? = inconclusive; . = not tested or not shown; ! = not confirmed by another sample; [ ] = another dose, or the depositor's remark. Compounds with a hit are over-represented: about 19% of the library has one in this group of screens. The call rests on the fitted dose curve; in most records, active means well fitted curve in the direction sought with a large enough effect; inconclusive means small, poorly fitted or top-dose-only effect, or another doubt; inactive means no such curve, though single readings can be large; an effect the other way counts as inactive or inconclusive. On the % scale 0 is the no-effect control and ±100 the full control effect; potency means the concentration at half of the fitted maximal effect.
SMILES,TDP1 inh,RORg inh,DT40 TDP1 no CPT,Gal4-VP16 FLuc,TDP1 cell CPT
CCOC(=O)c1cnc(N2CC2)nc1N,.,.,0.92µM*,.,0.461µM*
O=C1c2ccccc2-n2nnnc2C2c3ccccc3-n3nncc3CN12 (centres undefined),.,.,-0.9%,.,-11.7%
Cc1cccc(N2CCc3c2nc2ccccc2c3N)c1,3.1%,?,?,19.1%,14.6µM*
C=C(C)[C@@]12OC3(c4ccccc4)O[C@@H]1C1[C@@H]4O[C@]4(CO)[C@@H](O)[C@]4(O)C(=O)C(C)=C[C@H]4[C@@]1(O3)[C@H](C)[C@H]2OC(=O)/C=C/C=C/c1ccccc1 (some centres undefined),.,.,3.26µM*,.,16.4µM*
CC(=O)O[C@H]1CC[C@@]2(C)C(=CC[C@@H]3[C@H]2CC[C@]2(C)C(=O)CC[C@H]32)C1,.,1.7%[16.9 µM],.,-9.5%[17 µM],.
CCC(NC(=O)OC(C)(C)C)C(=O)Oc1cc(C)cc2oc(=O)c3c(c12)CCC3 (centres undefined),1.9%,0.8%,11.6µM*,-0.6%,20.6µM*
COc1ccccc1-n1c(O)c(C=NCCN2CCNCC2)c(=O)[nH]c1=O,2.1%,5.9%,1.1%,-5.8%,8.0%
COc1ccc(-n2nnnc2C(c2cccc3ccccc23)N2CCC3(CC2)C(=O)NCN3c2ccccc2)cc1 (centres undefined),.,.,9.2µM*,.,-92.6%
Cc1nc2cc(-c3ccc(Cl)cc3)nn2c(C)c1CCC(=O)N1CCC2(CC1)OCCO2,.,.,20.6µM*,.,23.1µM*
CC1CC(C)C(=O)[C@H](C(O)CC2CC(=O)NC(=O)C2)C1 (some centres undefined),-9.6%[56.1 µM],0.316µM*,0.0731µM*,2.3%,0.291µM*
COc1ccc(CN2CCN(C(=O)Cc3ccccc3)CC2)cc1Br,.,20.1%,-10.4%,-12.0%,-18.6%
O=Cc1cn(Cc2ccc([N+](=O)[O-])cc2)c2ccccc12,5.5%,?,?,?,?
CC(C)c1ccc(NC(=O)Cn2c(=O)oc3cc(S(=O)(=O)N4CCCC4)ccc32)cc1,5.1%,.,?,.,9.2µM*
COC(=O)C(NC(=S)N1CC2C[C@@H](C1)Cn1c2cccc1=O)C(C)C (some centres undefined),.,9.0%,12.1%,0.2%,17.6%
CS(=O)(=O)N1Cc2cnnn2-c2ccccc2C1C#N (centres undefined),.,.,-1.8%,.,1.0%
CC(C)C[C@H](NC(=O)[C@H](Cc1ccccc1)NC(=O)CNC(=O)[C@H](CS)N(C(=O)[C@@H](N)Cc1ccc(O)cc1)C(C)(C)C)C(=O)N([C@H](C(=O)O)[C@H](C)O)C(C)(C)C,2.4%,.,-4.2%[4.12 µM],.,-4.6%[4.12 µM]
COc1cccc(C(c2nnnn2-c2ccc3c(c2)OCCO3)N2CCC(n3c(=O)[nH]c4ccccc43)CC2)c1OC (centres undefined),.,.,2.31µM*,.,2.91µM*
NS(=O)(=O)c1ccc(-c2ccc(C=C3C(=O)NC(=S)NC3=O)o2)cc1,.,7.3%,.,8.0%,.
CC(C)(O)[C@H]1O[C@@H]2CC[C@]3(C)[C@@]4(C)c5[nH]c6ccccc6c5C[C@@H]4CC[C@]3(O)C2=CC1=O,13.1%,22.6%,?,-21.2%,?
O=C1c2ccccc2-c2cccc3cccc1c23,12.4%[56.1 µM],24.0%,18.4µM*!,3.9%,20.6µM*!
O=C(CCCN1CCC(n2c(=O)[nH]c3ccccc32)CC1)c1ccc(F)cc1,10.3%[21 µM],25.6%[2.98 µM],?,-4.5%[17 µM],?
COC(=O)C1=C(c2cc3ccccc3o2)C[C@@H]2CC[C@H]1N2C(=O)NCc1ccco1,.,.,.,.,16.4µM*
CCOC(=O)C1CCN(/C=C2\C(=O)NC(=S)N(CC)C2=O)CC1,1.2%,5.0%,10.6%,-29.1%,-6.0%
O=C1NC(=O)N(Cc2ccccc2)C(=O)/C1=C\c1ccco1,-6.0%,-10.2%,13µM*,4.4%,20.6µM*
Cn1c(O)c(C=NCCc2c[nH]c3ccccc23)c(=O)n(C)c1=O,7.2%,31.3%,?,-0.9%,-26.1%
SMILES,TDP1 inh,RORg inh,DT40 TDP1 no CPT,Gal4-VP16 FLuc,TDP1 cell CPT
CCCCn1nnnc1C(CCSC)N1CCC2(CC1)C(=O)NCN2c1ccccc1 (centres undefined),.,.,?,.,23.1µM*
C=C1C(O)[C@@H]2O[C@]3(CC[C@H](/C=C/C(C)[C@@H]4CC(C)=CC5(O[C@H](C[C@@](C)(O)C(=O)O)CCC5O)O4)O3)CC[C@H]2O[C@@H]1C(O)CC(C)[C@H]1OC2(CCCCO2)CCC1C (some centres undefined),0.8%,.,0.146µM*,.,0.164µM*
O=C1CN=C(c2ccccc2)c2ccccc2N1Cc1ccc(C(F)(F)F)cc1,2.6%,-19.1%,?,-6.4%[0.365 µM],22.4µM*
CCc1cc2c(s1)NC(=O)CN=C2c1cccs1,3.0%,0.0%[10 µM],?,9.8%,?
COc1cc2[nH]c(=O)n(CCCCCC(=O)N3CCN(c4cccc(C(F)(F)F)c4)CC3)c(=O)c2cc1OC,2.9%,.,6.51µM*,.,?
CCN1CCN(Cc2ccc(C)cc2)CC1,-1.9%,-25.5%,-0.9%,-8.8%,-14.0%
O=C(Cc1ccccc1)Oc1ccc([N+](=O)[O-])cc1,7.3%,4.1%,-19.7%,-10.2%,-22.6%
CCOC(=O)C1(CCc2ccccc2)CCN(C2CCSCC2)CC1,2.8%,5.3%,6.51µM*,3.5%,8.2µM*
Cc1c(-c2cccc(Cl)c2)nc2ccccc2c1C(=O)N1CCC2(CC1)OCCO2,2.7%,?,?,-2.3%,20.6µM*
C=CCC1(CC)C(=O)NC(=S)NC1=O,.,.,0.6%,.,-2.4%
COc1cccc(NC(=O)C2CCN(S(=O)(=O)c3cc(-c4noc(C)n4)ccc3C)CC2)c1,0.5%,.,18.4µM*,.,18.4µM*
CC1CCN(C(=O)C(C)Cl)CC1 (centres undefined),-2.5%,-2.7%,3.0%,8.2%,4.1%
NC(=O)c1cccc(-c2cccc(OC(=O)NC3CCCCC3)c2)c1,6.2%,12.5%,?,-3.1%,-20.7%
COc1ccc2c(c1)[C@@]13CCC=C[C@H]1[C@@H](C2)NCC3,.,.,?,.,-29.2%
COC(=O)C1=C(c2cc3ccccc3s2)C[C@@H]2CC[C@H]1N2C(=O)NCC1CC1,.,.,16.4µM*,.,?
N#CC(C#N)=NNc1ccc(OC(F)(F)F)cc1,21.9%,1µM*,1.12µM*,0.355µM*,1.12µM*
O=c1[nH]c(=S)n(Cc2ccc(F)cc2)c(O)c1C=NCc1ccc2c(c1)OCO2,1.3%,-11.2%,-0.7%,-10.8%,3.2%
N#CC(C#N)=Cc1ccc(O)c(O)c1,4.7%[56.1 µM],15.8µM*,18.8µM*!,14.1µM*!,21.1µM*!
Cc1ccc(CN(C)C(=O)c2cccc(S(=O)(=O)N3CCN(c4ccccc4)CC3)c2)cc1,.,.,14.6µM*,.,?
CCOC(=O)c1oc2ccc(S(=O)(=O)n3nc(-c4ccc(Br)cc4)cc3N)cc2c1C,3.5%,.,11.6µM*,.,20.6µM*
